AMA1-RON2 inh: inhibitors of Plasmodium falciparum AMA1-RON2 interaction; AlphaScreen AMA1-biotinylated RON2 peptide binding; Potency, µM (titrated, usually from 58.2 µM), for the others: top-dose activity change, negative = inhibition, most hits filed as inhibitors; 360,000 tested, 0.2% active; AID 720542;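 note: 0% = vehicle wells and -100% = peptide control; nearly all actives have a fitted effect of over 45% in size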
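AMA1 (3D7) with his tag at 25 nM final met compounds first, then biotinylated RON2 peptide at 25 nM; detection used donor plus acceptor beads, 10 µg/mL apiece, read by AlphaScreen after 30 min at room temperature.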
Pf growth 96h: P. falciparum growth inhibition at 96 hour, primary screen for plastid delayed-death inhibitors; P. falciparum luciferase reporter growth, 96 h; Potency, µM (top dose mostly 28.7 µM), inactives show at the top dose activity change, negative = inhibition, actives largely listed as inhibitors; 320,000 tested, 6.9% active
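P. falciparum expressing integrated firefly luciferase grown in erythrocytes (2% hematocrit, 0.05% parasitemia final) with compounds for 96 hours at 37 C, 5% CO2. Growth inhibition read as loss of luminescence after adding luciferase detection reagent.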
HCV inh: inhibitors of hepatitis C virus infection. Huh7.5.1 HCVcc-Cre infection, luciferase reporter, 44 h. Potency, µM (doses to about 41.8 µM), without a hit: top-dose activity change, negative = inhibition, usual class: inhibitors. 340,000 tested, 3.4% active
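Reporter virus HCVcc-Cre (~0.5 moi) infects cells exposed to compound; seeding density 1,000 cells/well with 4 h settling beforehand. Luminescence, 15 sec read, taken 44 h post-infection following a 15 min RT substrate incubation.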
Pf growth 48h: inhibits P. falciparum growth in the first generation, 48 h | Potency, µM (highest dose often 28.7 µM), for the others: top-dose activity change, negative = inhibition, usual class: inhibitors | P. falciparum luciferase growth in erythrocytes, 48 h | 310,000 tested, 5.9% active | AID 504832
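Luminescence readout; reporter = integrated firefly luciferase in P. falciparum. RBC culture at 2% hematocrit, 0.1% parasitemia final, 37 C/5% CO2; decreased signal taken as growth inhibition.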
The depositor's hits bear a star; u = inconclusive; x = no result given; [ ] = dose if it differs, or a comment. Hits are enriched below; roughly 11% of the tested compounds scored in any of these assays. Calls come from the whole dose curve; as a rule, active = well fitted curve in the direction sought with a large enough effect; inconclusive = small, poorly fitted or top-dose-only effect, or another doubt; inactive = no such curve, though single readings can be large; an effect the other way counts as inactive or inconclusive. Unless noted, % is set by controls: 0 for no effect and ±100 for the full control effect; potency is the fitted concentration of half-maximal effect.

SMILES | AMA1-RON2 inh | Pf growth 96h | HCV inh | Pf growth 48h
CC1CCc2sc(C(=O)N3CCN(c4ncccn4)CC3)cc2C1 (centres undefined) | -11.2% | x | 33.7% | x
CC1CN(Cc2ccco2)C(=S)NC1=O (centres undefined) | -3.4% | x | 3.2% | x
CCOCCCNC(=O)c1cn(C)c(=O)c2cc(OC)c(OC)cc12 | -5.8% | u | 12.5% | 15.1%
COc1ccccc1CNC(=O)CCC(=O)N1Cc2cccc(OC)c2Oc2ncccc21 | -5.0% | 9.28µM* | -10.0% | -0.1%
c1ccc(-c2noc(-c3cccnc3)n2)cc1 | 0.8% | 11.7µM* | -0.8% | 179.0%
Cc1nc(N2CCOCC2)c2c(C)c(C(=O)Nc3ccccc3Cl)sc2n1 | 19.9% | u | u | 6.2%
CC(C)C(=O)N1CCN(c2ccccc2NC(=O)Cc2ccc(Cl)cc2)CC1 | 2.0% | -3.2%[5.75 µM] | u | 13.1µM*
CCN1CCN(C(=O)CN(c2ccc(F)cc2)S(=O)(=O)c2ccc(OC)c(OC)c2)CC1 | 8.7% | 6.57µM* | -23.0% | -20.8%
Cc1nc(NC(=O)C(C)Oc2cccc(Cl)c2)sc1C(=O)N(C)C (centres undefined) | -5.6% | 12.9% | u | 32.0%
Cc1ccc(-c2cc(C(F)F)n3ncc(C(=O)N4CCN(c5cccc(C)c5C)CC4)c3n2)cc1 | 9.3% | -9.3% | 31.6µM* | -15.1%
CCCCN(C(=O)c1cc(-c2ccco2)nc2ccccc12)c1c(N)n(CCCC)c(=O)[nH]c1=O | -22.4% | u | -1.8% | u
C[n+]1nc(Nc2ccccc2)sc1-c1ccc(C(=O)O)cc1 | x | 11.7% | x | 8.7%
COc1ccc(-c2nc(CS(=O)(=O)CC(=O)NCc3ccccc3OC)c(C)o2)cc1 | -1.5% | -26.9% | 0.1% | 25.5%
Cc1ccc(-c2nnn(CC(=O)N(Cc3ccco3)C(C(=O)NC3CCCC3)c3cccs3)n2)o1 (centres undefined) | 6.3% | u | -25.9% | 13.1µM*
COc1ccccc1NC(=O)N1c2ccc(F)cc2CCC1C (centres undefined) | -8.2% | 4.65µM* | 13.3% | -16.4%
Cc1ccc(Sc2ncccc2COC(=O)NC(C)C)cc1 | 14.0% | 117.6% | -5.4% | 77.6%
COc1ccc(-c2cc(C)no2)cc1S(=O)(=O)N1CCOc2ccccc21 | 13.8% | 4.8% | 2.8% | u
C=C[C@@]1(C)C[C@H](OC(=O)CSC(C)(C)CNC(=O)[C@@H](N)C(C)C)[C@@]2(C)C(C)CC[C@@]3(CCC(=O)[C@@H]32)[C@H](C)[C@H]1O (some centres undefined) | x | -17.5% | x | 1.07µM*
CNc1ccc(Br)cc(C(=O)/C=C/c2cccc(Cl)c2Cl)c1=O | -13.1% | u | u | u
Cc1onc(-c2c(F)cccc2Cl)c1C(=O)Nc1nnc(C(F)(F)F)s1 | -1.6% | 10.4µM* | u | 33.1%
CN(CCc1ccccc1)C(=O)c1ccc(NC(=O)Cc2ccc(NC(=O)C3CCCN(S(=O)(=O)c4cccc([N+](=O)[O-])c4)C3)cc2)cc1 (centres undefined) | 0.7% | x | u | x
COC(=O)COc1ccc(S(=O)(=O)N2CCCCC2)cc1[N+](=O)[O-] | 0.1% | -2.4% | 0.9% | 4.1%
CCN(CC)c1ccc(/C=N/c2sc3c(c2C#N)C2CCN3CC2)c(O)c1 | -5.9%[11.6 µM] | -5.9% | 4.47µM* | -12.3%
COc1ccc(/C=C/C(=O)OCC(=O)c2cc(C)ccc2C)cc1 | 7.2% | x | x | x
CC(C)[C@H](NC(=O)c1ccco1)C(=O)NC12CC3CC(CC(C3)C1)C2 | 14.4% | -0.5% | -2.5% | -2.2%
SMILES | AMA1-RON2 inh | Pf growth 96h | HCV inh | Pf growth 48h
OCCOCCOCCO | x | -9.8% | x | -5.9%
OC(COc1ccc(Cl)cc1)CN1CCC(Cc2ccccc2)CC1 (centres undefined) | 0.0% | u | u | -13.8%
Cc1ccc(NC(=O)CCCCCN2C(=O)[C@@H]3Cc4ccccc4CN3C2=O)c(C)c1 | -11.5% | u | u | u
Cc1cccc(C)c1N=C1SC(CC(=O)Nc2c(C)cccc2C)C(=O)N1CCc1ccccn1 (centres undefined) | 1.3% | 9.28µM* | 4.2% | 9.28µM*
COc1ccc(C(=O)OCC(=O)N2CCN(S(=O)(=O)c3ccc(C)cc3)CC2)cc1[N+](=O)[O-] | 5.8% | x | 6.0% | x
CCN(c1cccc(C)c1)S(=O)(=O)c1ccc2c(c1)N(C(C)=O)CCS2 | -5.1% | 9.0% | 11.2µM* | -16.6%
CCN(CC)C(=O)c1[nH]cnc1C(=O)Nc1ccccc1F | -5.9% | x | x | x
O=C1CNC(=O)/C1=C\N1CCN(C(c2ccccc2)c2ccccc2)CC1 | -2.0% | 3.29µM* | u | -19.5%
Cc1c(C(=O)Nc2ccccc2F)sc2ncn(CC(=O)N3CCOCC3)c(=O)c12 | -2.2% | u | 8.7% | 12.3%
Cc1nc(N2CCC(C)CC2)c2c(C)c(C(=O)Nc3ccc(C(F)(F)F)cc3)sc2n1 | -3.6% | u | 11.2µM* | 0.208µM*
COCCCNC(=O)c1c(N)n(Cc2ccco2)c2nc3ccccc3nc12 | 63.8% | u | -15.8% | u
Cc1nn(C)cc1CN1CCCC(C(=O)c2ccc(-c3ccccc3)cc2)C1 (centres undefined) | -21.9% | 82.4%[1.15 µM] | 4.47µM* | -11.4%
Cc1nc(C(C)N(C)Cc2c(C(=O)N3CCCCC3)nc3c(C)cccn23)c(C)s1 (centres undefined) | 15.1% | 10.4µM* | -3.0% | u
COc1ccc2cc(C(c3nnnn3C(C)(C)C)N3CCSCC3)c(=O)[nH]c2c1 (centres undefined) | -7.8% | -2.8% | -24.0% | 11.7µM*
COc1ccc(S(=O)(=O)Nc2cc(C(C)C)c(O)cc2C)cc1 | -0.8% | 4.7% | u | -13.4%
CCc1nc2c(OCc3ccc(Cl)cc3Cl)cccn2c1N(C)C(=O)C1CC1 | -18.2% | x | x | x
CCOc1cc(C(=O)CSc2nnc(CNc3ccc(Cl)cc3)o2)ccc1NC(=O)CC | 12.6% | u | 11.2µM* | u
COC(=O)c1ccccc1-c1ccc(/C=N/Nc2nc(N3CCCC3)nc(N3CCCC3)n2)o1 | -11.0% | u | 11.2µM* | u
O=C(NCc1ccco1)c1cc(-c2ccncc2)nc2ccccc12 | -9.0% | u | -9.8% | 2.08µM*
COc1cccc(NC(=O)CN(C)C(=O)c2cc(-c3ccc(C)o3)nc3ccccc23)c1 | -5.8% | 9.28µM* | u | 11.7µM*
CCOC(=O)c1[nH]c(C(=O)O)c(CCC(=O)OC)c1C | -2.0% | 11.7µM* | 22.9% | 0.9%
CC(C)c1ccccc1OCC(O)CN1CCN(S(=O)(=O)c2ccc([N+](=O)[O-])cc2)CC1 (centres undefined) | u | 2.62µM* | 12.6µM* | 3.7µM*
